# From ChEMBL document CHEMBL4513135, “CO-ADD screening of IQOG CSIS (Spain) compounds”
# Several values for one entry are separate records, joined by “and”; a condition that tells them apart may be missing. Equal values may be shown once. Potency and affinity values are given separately.
# Tested on: Klebsiella pneumoniae
# Conditions: Concentration 32 ug.mL-1; ASSAY_TEST Inhibition of Bacterial Growth; detection method Absorption (OD600); MEDIA CAMHB; plate type 384well; NBS; CORNING #3640; time 18 hr
row,SMILES,Inhibition [%]
1,N#Cc1cc(C#N)c(Cl)nc1Cl,2.35
2,COc1ccc(-c2cc(-c3cc4ccccc4nc3Cl)cc(=O)[nH]2)cc1,10.14
3,C#CCNc1nc(NCCC2CCN(Cc3ccccc3)CC2)c(C#N)cc1C#N,-4.95
4,Cl.ClCCCC1CCNCC1,10.49
5,CN1C/C(=C\Br)n2c1c(C#N)cc(C#N)c2=O,4.89
6,O=C1OC(c2ccccc2)=NC1=Cc1ccc([N+](=O)[O-])cc1,9.13
7,C#CCNc1nc(NCCCCC2CCN(Cc3ccccc3)CC2)c(C#N)cc1C#N,-10.59
8,CC(=O)NC(=Cc1ccccc1)C(=O)O,19.96
9,COC1=C(C#N)CCC(=O)N1,12.74
10,CCOC(=O)C1=C(C)OC(N)=C(C#N)C1c1ccncc1 (configuration not stated),10.54
11,COC1(N)Oc2ccc3ccccc3c2C(c2ccccc2)C1(Br)C#N (configuration not stated),-5.7
12,Cc1nc2c3cnn(-c4ccccc4)c3nc(C)n2n1,15.01
13,C#CCN(C)Cc1cc2cc(OCc3ccc(OC)c4ncccc34)ccc2n1C,-13.41
14,COc1ccc(CNNC(=O)c2cc3ccccc3[nH]2)cc1,-6.62
15,CCOC(=O)c1c(C)[nH]c2ccc(OC)cc12,6.33
16,C=CCNc1[nH]c2ccc(O)cc2c1C#N,7.13
17,N#C[C@]1(Br)C(=N)Oc2ccc3ccccc3c2[C@@H]1c1ccc([N+](=O)[O-])cc1,5.78
18,Cc1cnc2ccc(Br)cn12,-1.82
19,Cl.ClCCCN1CCCCC1,13.52

row,SMILES,Inhibition [%]
1,CNCc1cc2ccccc2n1C.Cl,8.53
2,O=C(O)C(=Cc1ccccc1)NC(=O)c1ccccc1,27.9
3,C#CCNc1ncc(C#N)c(N)n1,3.55
4,COc1ccc2cc(C3C4=C(CC(C)(C)CC4=O)Oc4nc5c(c(N)c43)CCCC5)c(Cl)nc2c1 (configuration not stated),5.45
5,CN1C/C(=C\Cl)n2c1c(C#N)c(-c1ccccc1)c(C#N)c2=O,4.05
6,CC(C)(C)OC(=O)N[C@H]1CC[C@H](O)CC1,7.91
7,C#CCNc1cccc(F)n1,9.96
8,C#CCN(C)c1nc(OC)c(C#N)c(-c2ccccc2)c1C#N,15.23
9,Cc1ccc(CNNC(N)=O)cc1.Cl,11.02
10,COc1cc(C2C(C#N)=C(N)Oc3ccc4ccccc4c32)ccc1O (configuration not stated),5.47
11,COc1cccc(-c2c(C#N)c(=O)oc3c2ccc2ccccc23)c1,2.22
12,O=C(O)c1cc2ccccc2[nH]1 [INDOLE-2-CARBOXYLIC ACID],1.67
13,COC1=C(C#N)C(c2ccccc2)C(C=O)=C(Cl)N1 (configuration not stated),16.25
14,CC(=O)Oc1ccc(C=C2N=C(c3ccccc3)OC2=O)c(OC(C)=O)c1,2.13
15,Cl.NC1(C(=O)O)CC1c1cccc(Cl)c1 (configuration not stated),18.53
16,C#CCN(C)Cc1cc2cc(OCCCC3CCN(Cc4ccc(OC)c5ncccc45)CC3)ccc2n1C,-9.53
17,Cn1c(CNNC(=O)Cc2cccc3ccccc23)cc2ccccc21,2.56
18,Cl.N#Cc1cc(C#N)c(N2CCCC2)nc1Cl,14.18

# Tested on: Candida albicans
# Conditions: 32 ug/mL
row,SMILES,Inhibition
1,N#Cc1cc(C#N)c(Cl)nc1Cl,33.1%
2,COc1ccc(-c2cc(-c3cc4ccccc4nc3Cl)cc(=O)[nH]2)cc1,-0.7%
3,C#CCNc1nc(NCCC2CCN(Cc3ccccc3)CC2)c(C#N)cc1C#N,3.57%
4,Cl.ClCCCC1CCNCC1,0.27%
5,CN1C/C(=C\Br)n2c1c(C#N)cc(C#N)c2=O,3.61%
6,O=C1OC(c2ccccc2)=NC1=Cc1ccc([N+](=O)[O-])cc1,-1.46%
7,C#CCNc1nc(NCCCCC2CCN(Cc3ccccc3)CC2)c(C#N)cc1C#N,4.43%
8,CC(=O)NC(=Cc1ccccc1)C(=O)O,2.49%
9,COC1=C(C#N)CCC(=O)N1,0.89%
10,CCOC(=O)C1=C(C)OC(N)=C(C#N)C1c1ccncc1 (configuration not stated),-1.5%
11,COC1(N)Oc2ccc3ccccc3c2C(c2ccccc2)C1(Br)C#N (configuration not stated),8.36%
12,Cc1nc2c3cnn(-c4ccccc4)c3nc(C)n2n1,-1.82%
13,C#CCN(C)Cc1cc2cc(OCc3ccc(OC)c4ncccc34)ccc2n1C,6.72%
14,COc1ccc(CNNC(=O)c2cc3ccccc3[nH]2)cc1,0.44%
15,CCOC(=O)c1c(C)[nH]c2ccc(OC)cc12,1.53%
16,C=CCNc1[nH]c2ccc(O)cc2c1C#N,2.34%
17,N#C[C@]1(Br)C(=N)Oc2ccc3ccccc3c2[C@@H]1c1ccc([N+](=O)[O-])cc1,6.21%
18,Cc1cnc2ccc(Br)cn12,1.23%
19,Cl.ClCCCN1CCCCC1,1.17%
20,CNCc1cc2ccccc2n1C.Cl,1.26%

row,SMILES,Inhibition
1,O=C(O)C(=Cc1ccccc1)NC(=O)c1ccccc1,0.44%
2,C#CCNc1ncc(C#N)c(N)n1,2.29%
3,COc1ccc2cc(C3C4=C(CC(C)(C)CC4=O)Oc4nc5c(c(N)c43)CCCC5)c(Cl)nc2c1 (configuration not stated),7.25%
4,CN1C/C(=C\Cl)n2c1c(C#N)c(-c1ccccc1)c(C#N)c2=O,3.56%
5,CC(C)(C)OC(=O)N[C@H]1CC[C@H](O)CC1,0.02%
6,C#CCNc1cccc(F)n1,-0.33%
7,C#CCN(C)c1nc(OC)c(C#N)c(-c2ccccc2)c1C#N,4.58%
8,N#CC1(Br)C(=N)Oc2ccc3ccccc3c2C1c1ccccc1 (configuration not stated),5.08% and 2.03%
9,N#Cc1c(-c2cccc([N+](=O)[O-])c2)c2ccc3ccccc3c2oc1=O,4.25% and -0.04% and 3.33%
10,Cc1ccc(CNNC(N)=O)cc1.Cl,-0.27%
11,COc1cc(C2C(C#N)=C(N)Oc3ccc4ccccc4c32)ccc1O (configuration not stated),0.23%
12,COc1cccc(-c2c(C#N)c(=O)oc3c2ccc2ccccc23)c1,24.3%
13,O=C(O)c1cc2ccccc2[nH]1 [INDOLE-2-CARBOXYLIC ACID],26.2%
14,COC1=C(C#N)C(c2ccccc2)C(C=O)=C(Cl)N1 (configuration not stated),4.19%
15,COc1ccc2nc(Cl)c(C=O)cc2c1,7.25% and 8.8%
16,CC(=O)Oc1ccc(C=C2N=C(c3ccccc3)OC2=O)c(OC(C)=O)c1,3.75%
17,Cl.NC1(C(=O)O)CC1c1cccc(Cl)c1 (configuration not stated),2.81%
18,C#CCN(C)Cc1cc2cc(OCCCC3CCN(Cc4ccc(OC)c5ncccc45)CC3)ccc2n1C,0.97%
19,Cn1c(CNNC(=O)Cc2cccc3ccccc23)cc2ccccc21,-0.25%
20,Cl.N#Cc1cc(C#N)c(N2CCCC2)nc1Cl,3.61%
